Screening results as filed in PubChem BioAssay.
S16 F2sN tox – cytotoxicity in S16 Pmp22-F2sN Schwann cells | S16 Pmp22-F2sN Schwann cells viability, CellTiter-Glo, 24 h | Potency, µM (series often up to 57.5 µM), actives largely listed as cytotoxic | 0.48% of 43,000 active | AID 1508642; further: nearly all actives have a fitted effect of over 65% in size
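Viability was measured by CellTiter-Glo luminescence (15 min, room temperature). This followed 24 h at 37 °C of compound exposure (23 nL pin transfer) in S16 Pmp22-F2sN Schwann cells, 500-1,000 per well.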
p53null 32C tox – p53 null cell cytotoxicity, permissive temperature. 0.62% of 55,000 active. H1299-neo p53 null cells, ATP luminescence, 24 h, 32C. Potency, µM (series often up to 46.1 µM), most hits filed as cytotoxic. AID 903; further: nearly all actives have a fitted effect of over 55% in size
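H1299-neo (p53 null) cells, 600/well, treated 24 h at 32C with compound up to 46 uM; ATPlite luminescence viability, normalized to DMSO and 100 uM tamoxifen; AC50 by Hill fit.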
p53null 39C tox – selectivity test: cytotoxicity in p53 null cells, nonpermissive temperature. H1299 p53-null (neo) cells, 39C, ATPlite viability, 24 h. Potency, µM (doses to about 46.1 µM), usual class: cytotoxic. 0.97% of 55,000 active; further: nearly all actives have a fitted effect of over 50% in size
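ATP-luminescence viability readout (ATPlite, 20 min RT) after 24 hr compound treatment at 39C of H1299-neo or H1299-p53A138V cells; titration up to 46 uM; normalized to DMSO and 100 uM tamoxifen; Hill-fit AC50.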
mTORC1 inh – inhibitors of mTORC1 signaling in Tsc2-/- p53-/- MEF cells; Potency, µM (titrated, usually from 38.3 µM), usual class: inhibitors; 0.78% of 44,000 active; Tsc2-/- p53-/- MEF, phospho-rpS6 immunofluorescence/PI, 24 h; further: nearly all actives have a fitted effect of over 50% in size
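Tsc2-/-, p53-/- mouse embryonic fibroblasts (empty-vector line) exposed to compound 24 hrs at 37 C, fixed, immunostained for phospho-rpS6 and counterstained with propidium iodide. Acumen laser scanning gives % positive cells from Alexa 488/PI ratio, thresholded using 7.5 nM rapamycin; PI count gives viability.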
PMP22 txn – PMP22 gene transcription modulation. Potency, µM (highest dose often 57.5 µM), hits mostly inhibitors. 2% of 43,000 active. S16 Pmp22-F2sN Schwann cells (luciferase reporters placed in the Pmp22 gene), FLuc/NLuc coincidence luminescence, 24 h; active means clear falling dose curves in both reporters; inconclusive means both reporters move, but less clearly or upward; inactive means either reporter flat; the % is the NLuc reporter signal
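Luminescent read-out of sequential FLuc and NLuc signals from a reporter embedded in the Pmp22 3' UTR of S16 Schwann cells, taken after 24 h compound exposure at 37C; compounds reducing both signals score as inhibitors of expression.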
SKOV3 invasion – ovarian cancer metastasis inhibition, 3D TME model; Potency, µM (series often up to 45.8 µM), usual class: inhibitors; 0.1% of 46,000 active; SKOV3ip1-GFP adhesion/invasion on 3D omental model, fluorescence; further: nearly all actives have a fitted effect of over 65% in size
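Primary human omental fibroblast/mesothelial 3D culture pre-formed 48 h. SKOV3ip1-GFP cells added with compounds (0.36-46 umol/L), incubated 2 h RT/16 h 37 C, fixed; GFP cells quantified at 488/509 nm.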
NLuc sat counter – inhibits NanoLuc at saturating substrate, PMP22 counter-screen | 4% of 690 active | Secreted NLuc enzyme (filtered S16 cell medium), Nano-Glo luminescence | shares compounds with PMP22 txn | AID 1508638 | Potency, µM (doses to about 57.5 µM), usual class: inhibitors
NLuc Km counter – counter-screen for PMP22 expression modulators: NanoLuc inhibition at Km | shares compounds with PMP22 txn | 5% of 690 active | secreted NLuc enzyme, coelenterazine luminescence, Km conditions | Potency, µM (highest dose often 57.5 µM), hits mostly inhibitors
FLuc counter – inhibits firefly luciferase, PMP22 counter-screen. shares compounds with PMP22 txn. purified P. pyralis FLuc, luminescence, 10 min. Potency, µM (highest dose often 57.5 µM), usual class: inhibitors. 690 tested, under 10 active. AID 1508640
Target sequence (P08659 whole entry, looked up): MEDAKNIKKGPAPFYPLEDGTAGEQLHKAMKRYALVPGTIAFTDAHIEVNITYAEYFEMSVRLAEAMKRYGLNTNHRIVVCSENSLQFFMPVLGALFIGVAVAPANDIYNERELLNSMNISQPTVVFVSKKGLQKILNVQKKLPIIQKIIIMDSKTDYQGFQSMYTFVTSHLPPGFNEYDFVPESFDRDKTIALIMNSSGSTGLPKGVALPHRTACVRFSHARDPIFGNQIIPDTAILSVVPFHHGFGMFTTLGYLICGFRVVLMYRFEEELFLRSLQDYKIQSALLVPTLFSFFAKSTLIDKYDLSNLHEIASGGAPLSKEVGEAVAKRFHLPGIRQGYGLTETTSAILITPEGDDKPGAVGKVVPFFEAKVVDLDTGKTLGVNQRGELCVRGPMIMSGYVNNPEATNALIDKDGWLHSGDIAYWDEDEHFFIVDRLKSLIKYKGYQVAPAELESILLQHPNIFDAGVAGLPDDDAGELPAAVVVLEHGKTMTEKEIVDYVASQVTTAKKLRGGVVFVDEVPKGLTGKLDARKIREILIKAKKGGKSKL
S16 viab conf – S16 Schwann cell cytotoxicity, confirmatory; shares compounds with PMP22 txn; S16 Schwann cells viability, CellTiter-Glo ATP luminescence, 24 h; Potency, µM (titrated, usually from 57.5 µM), most hits filed as cytotoxic; 7% of 690 active; AID 1508641
PMP22 txn cnf – confirmation of modulators of PMP22 gene transcription in S16 cells. shares compounds with PMP22 txn. S16 Schwann cells Pmp22-F2sN, dual luciferase, 24 h. Potency, µM (top dose mostly 57.5 µM), most hits filed as inhibitors. 22% of 690 active; active means clear falling dose curves in both reporters; inconclusive means both reporters move, but less clearly or upward; inactive means either reporter flat; the % is the FLuc reporter signal
Each line names hits and unclear results; the compound was inactive in the other large screens (follow-up assays come after a bar, where shown). An excerpt weighted towards active compounds, which were near 3.1% of everything screened. Unless noted, the call rests on the fitted dose curve; in most records, active means well fitted curve in the direction sought with a large enough effect; inconclusive means small, poorly fitted or top-dose-only effect, or another doubt; inactive means no such curve, though single readings can be large; an effect the other way counts as inactive or inconclusive.

Cc1ccc(-n2c(SCc3cccc(F)c3)nc3[nH]ncc3c2=O)cc1C	S16 F2sN tox inconclusive, PMP22 txn inconclusive
CC1CCN(C(=O)CCS(=O)(=O)c2cc3c(cc2Cl)NC(=O)CO3)CC1	none | NLuc sat counter inactive | NLuc Km counter inactive | FLuc counter inactive | S16 viab conf inactive | PMP22 txn cnf inactive
CC1=Nc2cc(C(=O)NCCc3ccc(Cl)cc3)ccc2Sc2c(C)ccc(C)c21	p53null 39C tox inconclusive, PMP22 txn 7.8µM | NLuc sat counter inactive | NLuc Km counter inactive | FLuc counter inactive | S16 viab conf inconclusive | PMP22 txn cnf inconclusive
O=C(NCCC1=CCCCC1)c1ccc2c(c1)N(Cc1ccccc1)C(=O)c1ccccc1S2=O (stereo unspecified)	PMP22 txn 13µM | NLuc sat counter inactive | NLuc Km counter inactive | FLuc counter inactive | S16 viab conf inactive | PMP22 txn cnf inactive
CC(C)[C@H](C(=O)Nc1ccc(C(=O)NO)cc1)c1ccccc1	none (no result: S16 F2sN tox, p53null 32C tox, p53null 39C tox, mTORC1 inh, PMP22 txn)
COCCNc1nc2c(c(=O)n(C)c(=O)n2C)n1Cc1c(F)cccc1Cl	S16 F2sN tox inconclusive, PMP22 txn 13µM | NLuc sat counter inactive | NLuc Km counter inactive | FLuc counter inactive | S16 viab conf inactive | PMP22 txn cnf inactive
COc1cc(C(=O)N(Cc2ccc(F)cc2)Cc2ccco2)cc(OC)c1OC	none
Cc1cc2c(n1-c1ccc(C(=O)NCCc3ccc(Cl)cc3)cc1)CCCC2	PMP22 txn inconclusive
COc1ccccc1CCNC(=O)C1CCN(c2nc3ccccc3nc2C(F)(F)F)CC1	S16 F2sN tox inconclusive
O=C(Cn1cc(C(=O)C2CCCCC2)c2ccccc21)Nc1ccccc1Cl	PMP22 txn 9.5µM | NLuc sat counter inactive | NLuc Km counter inactive | FLuc counter inactive | S16 viab conf inactive | PMP22 txn cnf inconclusive
COc1ccc(-n2nc3c(N4CCC(C(=O)NCCc5ccccc5)CC4)nnc(C)c3c2C)cc1	none
Cc1cccc2c1CC[C@H](CN1CCC(c3c(Cl)cccc3Cl)CC1)C[C@@H]2O	none (no result: S16 F2sN tox, p53null 32C tox, p53null 39C tox, mTORC1 inh, PMP22 txn)
COCCN1Cc2cccc(C(=O)Nc3ccc(Cl)cc3Cl)c2C1=O	PMP22 txn 18.9µM | NLuc sat counter inconclusive | NLuc Km counter inconclusive | FLuc counter inactive | S16 viab conf inactive | PMP22 txn cnf inactive
Cc1cccc(N2CCN(C(=O)c3ccc(CS(=O)c4cccc(Cl)c4)o3)CC2)c1C (stereo unspecified)	S16 F2sN tox inconclusive, p53null 39C tox inconclusive, mTORC1 inh 7.4µM, PMP22 txn 9.6µM | NLuc sat counter inactive | NLuc Km counter inconclusive | FLuc counter inactive | S16 viab conf inactive | PMP22 txn cnf inconclusive
CC(C)Cn1c(-c2cccc(Br)c2)nc2ccccc21	PMP22 txn inconclusive
O=C(CCn1cnnn1)Nc1cc(C(F)(F)F)cc(C(F)(F)F)c1	PMP22 txn 3.9µM | NLuc sat counter inactive | NLuc Km counter inactive | FLuc counter inactive | S16 viab conf inactive | PMP22 txn cnf inconclusive
COc1cc(OC)cc(C(=O)Nc2ccc3nc4c(c(Nc5ccc(OC)c(OC)c5)c3c2)CCCC4)c1	S16 F2sN tox inconclusive, p53null 32C tox inconclusive, p53null 39C tox inconclusive, PMP22 txn inconclusive, SKOV3 invasion inconclusive
Cc1ccc(S(=O)(=O)c2nnn3c2nc(N2CCCC2)c2sccc23)cc1	PMP22 txn inconclusive
CC(C)(C(=O)NCC(F)(F)C(F)(F)F)C(=O)N[C@@H]1C(=O)Nc2ccccc2-c2ccccc21	none (no result: S16 F2sN tox, p53null 32C tox, p53null 39C tox, mTORC1 inh, PMP22 txn)
N#Cc1ccc(NC(=O)Nc2ccccc2Br)c2n[nH]nc12	none (no result: S16 F2sN tox, p53null 32C tox, p53null 39C tox, mTORC1 inh, PMP22 txn)
Cc1ccccc1NC(=O)CSc1ncc2c(n1)-c1ccccc1N(C)S2(=O)=O	none
COCCCNC(=O)CSc1c2c(nc3ccc(Cl)cc13)CCCC2	S16 F2sN tox inconclusive, mTORC1 inh inconclusive, PMP22 txn inconclusive
CCOC(=O)N1CCN(Cc2nc3cc(NC(=O)c4ccccc4OC)ccc3n2C(C)C)CC1	S16 F2sN tox inconclusive, p53null 39C tox inconclusive, PMP22 txn inconclusive, SKOV3 invasion inconclusive
CCn1ccc2c(OCC(=O)Nc3ccccc3C(F)(F)F)cccc2c1=O	S16 F2sN tox inconclusive, PMP22 txn 19µM | NLuc sat counter inconclusive | NLuc Km counter inconclusive | FLuc counter inactive | S16 viab conf inactive | PMP22 txn cnf inconclusive
COc1ccc(C)cc1NC(=O)Cn1c(=O)cc(C)c2c(C)nn(C)c21	PMP22 txn 7.6µM | NLuc sat counter inactive | NLuc Km counter inactive | FLuc counter inactive | S16 viab conf inactive | PMP22 txn cnf inconclusive
CO[C@H]1C[C@@H]2CC[C@@H](C)[C@@](O)(O2)C(=O)C(=O)N2CCCC[C@@H]2C(=O)O[C@H]([C@H](C)C[C@@H]2CC[C@H](OP(C)(C)=O)[C@H](OC)C2)CC(=O)[C@H](C)C=C(C)[C@@H](O)[C@@H](OC)C(=O)[C@H](C)C[C@H](C)C=CC=CC=C1C	none (no result: S16 F2sN tox, p53null 32C tox, p53null 39C tox, mTORC1 inh, PMP22 txn)
O=C(CCOc1ccccc1)N(Cc1cccnc1)c1nc2ccc(F)cc2s1	S16 F2sN tox 25µM, PMP22 txn 13µM | NLuc sat counter inconclusive | NLuc Km counter inconclusive | FLuc counter inactive | S16 viab conf inactive | PMP22 txn cnf inactive
